From PubChem BioAssay (NCI) come the findings set out here.

The panel holds about 83,000 compounds, 20% with a hit somewhere; the sample as a whole holds those more often.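 Percent growth is the endpoint: 0 to 100 indicates growth inhibition (40 means 60% inhibition), 0 means no net growth, and negative values indicate cell death.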 A number with no mark means an inactive call. The source made the active and inactive calls. The calls were made as follows: active = growth percent below 10; inactive = the rest.

The experiment deals with PC-3 prostate. The experiment in a line: NCI-60 one-dose screen, 48 h (100 = growth as untreated, 0 = no growth, -100 = all killed). The settings on record: 10 µM unless noted.
Take `COc1ccccc1Cn1cc2c(c1)-c1oncc1CC2`: the growth was 25.4%. For `CC1=NN(c2cccc(Cl)c2)C(=O)/C1=C\c1cn(-c2nc(N3CCOCC3)nc(N3CCOCC3)n2)c2ccccc12`, the growth is 93%. Turning to `NC(=O)c1c(Nc2ccccc2)nn2cc(-c3nc4ccccc4s3)c(N)nc12`, the growth was 91.4%. In the case of `COc1cc(/C(=C2/O[C@@H]([C@H]3COC(C)(C)O3)[C@H]3OC(C)(C)O[C@@H]23)c2ccc3c(c2)OCO3)cc(OC)c1OC` it was 82.9%; in that of `O=C(N/N=C/c1coc2ccccc2c1=O)c1cc2oc(-c3ccccc3)cc2[nH]1`, 72.1%; in that of `CCCCCCCCCC[N+](C)(C)C`, -49% (active). Regarding `CCCCCCC(=O)C(C)C`, the growth is 100%. As for `CCCC(=O)NNc1[nH]c(-c2ccc(OC)cc2)cc1C(=O)OCC`, the growth is 106%. Take `O=C1c2cc([N+](=O)[O-])ccc2-c2cc(Cl)c(NC(=O)C(F)(F)F)cc21`: the growth is 94.8%. In the case of `N=C(c1ccccc1)N(Cc1ccccc1)Cc1ccccc1` it was 81.5%; in that of `CSCc1ncc(-c2ccc(C(F)(F)F)cc2)c(NC2CCCCCC2)n1`, -5.89% [25 µM] (active); in that of `O=C(Nc1cccc(Cn2c(=O)[nH]c3ccc(Oc4ncccn4)cc3c2=O)c1)c1ccc(Cl)cc1`, 46.2%.

As to `CC[C@H](Nc1ncnc2nc[nH]c12)c1nc2cccc(NCc3ccc(C(=O)NO)o3)c2c(=O)n1-c1ccccc1`, the growth was 93.3%.

For the compound `CCCCCCCCCC[N+](C)(C)N`, the growth is 62.4%. Turning to `C=C(C)C(C(=O)OCC)(C(=O)OCC)C(C)C`, the growth was 108%.
